Residue numbers refer to the chain shown, from its start.
How the values were obtained:
Experiment in all cases: PBM; 200 nM protein, PBS
Conditions in all cases: dsDNA, one strand shown
HOXB4 [1] = target: HOXB4 (Homo sapiens, UniProt P17483 148-234)
VENTX [2] = target: T1, VENTX (Homo sapiens, UniProt O95231 78-163, R121Q)
T1 sequence: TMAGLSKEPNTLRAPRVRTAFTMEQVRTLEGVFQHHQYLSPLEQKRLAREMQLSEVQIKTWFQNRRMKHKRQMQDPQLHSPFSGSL

ALX4 = ALX4 (Homo sapiens, UniProt Q9H161 200-286)
PAX4 [3] = target: T2, PAX4 (Homo sapiens, UniProt O43316 9-242, R200K)
T2 sequence: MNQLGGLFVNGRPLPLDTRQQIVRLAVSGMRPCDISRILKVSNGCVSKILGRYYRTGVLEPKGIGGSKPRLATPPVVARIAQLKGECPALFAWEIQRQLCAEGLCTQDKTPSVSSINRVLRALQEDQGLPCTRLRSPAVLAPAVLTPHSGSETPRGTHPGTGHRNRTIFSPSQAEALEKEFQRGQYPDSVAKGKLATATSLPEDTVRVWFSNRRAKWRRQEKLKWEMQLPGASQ

PRRX1 [4] = target: PRRX1 (Homo sapiens, UniProt P54821 80-166, F113S)
Chain of PRRX1 (Homo sapiens, UniProt P54821 80-166, F113S) (P54821 80-166 F113S): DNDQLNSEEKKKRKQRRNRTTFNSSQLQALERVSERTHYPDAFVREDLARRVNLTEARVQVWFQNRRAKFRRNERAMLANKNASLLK

VENTX [5] = target: T3, VENTX (Homo sapiens, UniProt O95231 78-163, Y115F)
T3 sequence: T1 sequence with Y38F, Q44R

HOXA2 [6] = target: HOXA2 (Homo sapiens, UniProt O43364 129-215, R185T)
Chain of HOXA2 (Homo sapiens, UniProt O43364 129-215, R185T) (O43364 129-215 R185T): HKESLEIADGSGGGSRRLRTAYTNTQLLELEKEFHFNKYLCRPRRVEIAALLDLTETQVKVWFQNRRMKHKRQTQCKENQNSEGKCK

HOXA4 [7] = target: HOXA4 (Homo sapiens, UniProt Q00056 201-287, R217L)
Chain of HOXA4 (Homo sapiens, UniProt Q00056 201-287, R217L) (Q00056 201-287 R217L): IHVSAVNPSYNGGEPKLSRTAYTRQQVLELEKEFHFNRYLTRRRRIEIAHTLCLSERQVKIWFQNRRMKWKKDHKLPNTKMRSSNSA

HOXB4 [8] = target: HOXB4 (Homo sapiens, UniProt P17483 148-234, V174I)
Chain of HOXB4 (Homo sapiens, UniProt P17483 148-234, V174I) (P17483 148-234 V174I): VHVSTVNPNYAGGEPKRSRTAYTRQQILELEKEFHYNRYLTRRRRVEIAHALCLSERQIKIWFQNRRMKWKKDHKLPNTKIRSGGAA

PAX4 [9] = target: T4, PAX4 (Homo sapiens, UniProt O43316 9-242, R200Q)
T4 sequence: T2 sequence with K192Q

HOXA2 [10] = target: HOXA2 (Homo sapiens, UniProt O43364 129-215, R185K)
Chain of HOXA2 (Homo sapiens, UniProt O43364 129-215, R185K) (O43364 129-215 R185K): as the sequence (O43364 129-215 R185T) above, with T57K counted along it

PAX4 [11] = target: T5, PAX4 (Homo sapiens, UniProt O43316 9-242, F177V)
T5 sequence: T2 sequence with F169V, K192R

MSX2 [12] = target: MSX2 (Homo sapiens, UniProt P35548 130-214)
Chain of MSX2 (Homo sapiens, UniProt P35548 130-214) (P35548 130-214): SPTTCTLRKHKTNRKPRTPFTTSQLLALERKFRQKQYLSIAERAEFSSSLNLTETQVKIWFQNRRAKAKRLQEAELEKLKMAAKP

PAX4 [13] = target: T6, PAX4 (Homo sapiens, UniProt O43316 9-242, F177Y)
T6 sequence: T2 sequence with F169Y, K192R

MSX2 [14] = target: MSX2 (Homo sapiens, UniProt P35548 130-214, F161Y)
Chain of MSX2 (Homo sapiens, UniProt P35548 130-214, F161Y) (P35548 130-214 F161Y): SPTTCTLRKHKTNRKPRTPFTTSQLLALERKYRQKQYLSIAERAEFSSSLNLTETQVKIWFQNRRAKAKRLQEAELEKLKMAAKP

VAX1 [15] = target: VAX1 (Homo sapiens, UniProt Q5SQQ9 86-172, T142I)
Chain of VAX1 (Homo sapiens, UniProt Q5SQQ9 86-172, T142I) (Q5SQQ9 86-172 T142I): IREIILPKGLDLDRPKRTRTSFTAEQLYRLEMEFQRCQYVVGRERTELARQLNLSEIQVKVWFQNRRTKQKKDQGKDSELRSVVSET

HOXA4 [16] = target: HOXA4 (Homo sapiens, UniProt Q00056 201-287, W262F)
Chain of HOXA4 (Homo sapiens, UniProt Q00056 201-287, W262F) (Q00056 201-287 W262F): as the sequence (Q00056 201-287 R217L) above, with L17R, W62F counted along it

PRRX1 [17] = target: PRRX1 (Homo sapiens, UniProt P54821 80-166)
Chain of PRRX1 (Homo sapiens, UniProt P54821 80-166) (P54821 80-166): as the sequence (P54821 80-166 F113S) above, with S34F counted along it

VAX1 [18] = target: VAX1 (Homo sapiens, UniProt Q5SQQ9 86-172, K157R)
Chain of VAX1 (Homo sapiens, UniProt Q5SQQ9 86-172, K157R) (Q5SQQ9 86-172 K157R): as the sequence (Q5SQQ9 86-172 T142I) above, with I57T, K72R counted along it

HOXB6 = HOXB6 (Homo sapiens, UniProt P17509 132-218, K202E)
Chain of HOXB6 (P17509 132-218 K202E): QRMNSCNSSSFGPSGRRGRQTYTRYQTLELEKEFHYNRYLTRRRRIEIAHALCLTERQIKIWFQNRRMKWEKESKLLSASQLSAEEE

Chain of ALX4 (Q9H161 200-286): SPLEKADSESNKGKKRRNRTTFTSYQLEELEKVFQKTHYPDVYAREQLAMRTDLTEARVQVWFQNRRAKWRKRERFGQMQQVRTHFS
Chain of HOXB4 (Homo sapiens, UniProt P17483 148-234) (P17483 148-234): as the sequence (P17483 148-234 V174I) above, with I27V counted along it

Row | Sequence | binding signal (HOXB4 [1]) | binding signal (VENTX [2]) | binding signal (ALX4) | binding signal (PAX4 [3]) | binding signal (PRRX1 [4]) | binding signal (VENTX [5]) | binding signal (HOXA2 [6]) | binding signal (HOXA4 [7]) | binding signal (HOXB4 [8]) | binding signal (PAX4 [9]) | binding signal (HOXA2 [10]) | binding signal (PAX4 [11]) | binding signal (MSX2 [12]) | binding signal (PAX4 [13]) | binding signal (MSX2 [14]) | binding signal (VAX1 [15]) | binding signal (HOXA4 [16]) | binding signal (PRRX1 [17]) | binding signal (VAX1 [18]) | binding signal (HOXB6)
1 | CAATTAGC | 13.3 upbm affinity estimate (log intensity, higher = more binding, comparable within an allelic series) | 12.6 upbm affinity estimate (log intensity, higher = more binding, comparable within an allelic series) | 14.1 upbm affinity estimate (log intensity, higher = more binding, comparable within an allelic series) | 11.6 upbm affinity estimate (log intensity, higher = more binding, comparable within an allelic series) | 11.1 upbm affinity estimate (log intensity, higher = more binding, comparable within an allelic series) | 12.3 upbm affinity estimate (log intensity, higher = more binding, comparable within an allelic series) | 13.4 upbm affinity estimate (log intensity, higher = more binding, comparable within an allelic series) | 11.9 upbm affinity estimate (log intensity, higher = more binding, comparable within an allelic series) | 14 upbm affinity estimate (log intensity, higher = more binding, comparable within an allelic series) | 12 upbm affinity estimate (log intensity, higher = more binding, comparable within an allelic series) | 13.6 upbm affinity estimate (log intensity, higher = more binding, comparable within an allelic series) | 10.3 upbm affinity estimate (log intensity, higher = more binding, comparable within an allelic series) | 14.1 upbm affinity estimate (log intensity, higher = more binding, comparable within an allelic series) | 10.8 upbm affinity estimate (log intensity, higher = more binding, comparable within an allelic series) | 13.8 upbm affinity estimate (log intensity, higher = more binding, comparable within an allelic series) | 13.3 upbm affinity estimate (log intensity, higher = more binding, comparable within an allelic series) | 11.5 upbm affinity estimate (log intensity, higher = more binding, comparable within an allelic series) | 13.4 upbm affinity estimate (log intensity, higher = more binding, comparable within an allelic series) | 13.3 upbm affinity estimate (log intensity, higher = more binding, comparable within an allelic series) | –
2 | CAATTATC | 13 upbm affinity estimate (log intensity, higher = more binding, comparable within an allelic series) | 11.7 upbm affinity estimate (log intensity, higher = more binding, comparable within an allelic series) | 13.8 upbm affinity estimate (log intensity, higher = more binding, comparable within an allelic series) | – | 11.3 upbm affinity estimate (log intensity, higher = more binding, comparable within an allelic series) | – | 12.4 upbm affinity estimate (log intensity, higher = more binding, comparable within an allelic series) | 11.9 upbm affinity estimate (log intensity, higher = more binding, comparable within an allelic series) | 13.6 upbm affinity estimate (log intensity, higher = more binding, comparable within an allelic series) | 11.8 upbm affinity estimate (log intensity, higher = more binding, comparable within an allelic series) | 13 upbm affinity estimate (log intensity, higher = more binding, comparable within an allelic series) | – | 13.9 upbm affinity estimate (log intensity, higher = more binding, comparable within an allelic series) | – | 13.7 upbm affinity estimate (log intensity, higher = more binding, comparable within an allelic series) | – | 11.2 upbm affinity estimate (log intensity, higher = more binding, comparable within an allelic series) | 13.4 upbm affinity estimate (log intensity, higher = more binding, comparable within an allelic series) | – | 9.98 upbm affinity estimate (log intensity, higher = more binding, comparable within an allelic series)
3 | AATTAACA | 13 upbm affinity estimate (log intensity, higher = more binding, comparable within an allelic series) | 11.9 upbm affinity estimate (log intensity, higher = more binding, comparable within an allelic series) | 13.9 upbm affinity estimate (log intensity, higher = more binding, comparable within an allelic series) | 11.8 upbm affinity estimate (log intensity, higher = more binding, comparable within an allelic series) | 11.2 upbm affinity estimate (log intensity, higher = more binding, comparable within an allelic series) | 11.7 upbm affinity estimate (log intensity, higher = more binding, comparable within an allelic series) | 12.6 upbm affinity estimate (log intensity, higher = more binding, comparable within an allelic series) | 12.1 upbm affinity estimate (log intensity, higher = more binding, comparable within an allelic series) | 13.8 upbm affinity estimate (log intensity, higher = more binding, comparable within an allelic series) | 12.2 upbm affinity estimate (log intensity, higher = more binding, comparable within an allelic series) | 13.1 upbm affinity estimate (log intensity, higher = more binding, comparable within an allelic series) | 10.8 upbm affinity estimate (log intensity, higher = more binding, comparable within an allelic series) | 13.6 upbm affinity estimate (log intensity, higher = more binding, comparable within an allelic series) | 11.2 upbm affinity estimate (log intensity, higher = more binding, comparable within an allelic series) | 13.2 upbm affinity estimate (log intensity, higher = more binding, comparable within an allelic series) | 12.6 upbm affinity estimate (log intensity, higher = more binding, comparable within an allelic series) | 11.7 upbm affinity estimate (log intensity, higher = more binding, comparable within an allelic series) | 13.3 upbm affinity estimate (log intensity, higher = more binding, comparable within an allelic series) | 12.8 upbm affinity estimate (log intensity, higher = more binding, comparable within an allelic series) | 10 upbm affinity estimate (log intensity, higher = more binding, comparable within an allelic series)
4 | GGCAGGCC | 7.41 upbm affinity estimate (log intensity, higher = more binding, comparable within an allelic series) | – | – | 9.11 upbm affinity estimate (log intensity, higher = more binding, comparable within an allelic series) | – | – | – | – | 7.33 upbm affinity estimate (log intensity, higher = more binding, comparable within an allelic series) | 9.21 upbm affinity estimate (log intensity, higher = more binding, comparable within an allelic series) | – | 9.13 upbm affinity estimate (log intensity, higher = more binding, comparable within an allelic series) | – | 9.09 upbm affinity estimate (log intensity, higher = more binding, comparable within an allelic series) | – | – | – | – | – | –
5 | ACTAATTA | 13.5 upbm affinity estimate (log intensity, higher = more binding, comparable within an allelic series) | 12.8 upbm affinity estimate (log intensity, higher = more binding, comparable within an allelic series) | 14.4 upbm affinity estimate (log intensity, higher = more binding, comparable within an allelic series) | 12.2 upbm affinity estimate (log intensity, higher = more binding, comparable within an allelic series) | 12 upbm affinity estimate (log intensity, higher = more binding, comparable within an allelic series) | 12.6 upbm affinity estimate (log intensity, higher = more binding, comparable within an allelic series) | 14 upbm affinity estimate (log intensity, higher = more binding, comparable within an allelic series) | 12.9 upbm affinity estimate (log intensity, higher = more binding, comparable within an allelic series) | 14.2 upbm affinity estimate (log intensity, higher = more binding, comparable within an allelic series) | 12.7 upbm affinity estimate (log intensity, higher = more binding, comparable within an allelic series) | 13.8 upbm affinity estimate (log intensity, higher = more binding, comparable within an allelic series) | 10.8 upbm affinity estimate (log intensity, higher = more binding, comparable within an allelic series) | 14.1 upbm affinity estimate (log intensity, higher = more binding, comparable within an allelic series) | 11.4 upbm affinity estimate (log intensity, higher = more binding, comparable within an allelic series) | 13.8 upbm affinity estimate (log intensity, higher = more binding, comparable within an allelic series) | 14.1 upbm affinity estimate (log intensity, higher = more binding, comparable within an allelic series) | 12.8 upbm affinity estimate (log intensity, higher = more binding, comparable within an allelic series) | 13.7 upbm affinity estimate (log intensity, higher = more binding, comparable within an allelic series) | 14.2 upbm affinity estimate (log intensity, higher = more binding, comparable within an allelic series) | 10.2 upbm affinity estimate (log intensity, higher = more binding, comparable within an allelic series)

From PMC11006913
